Data taken from PubChem BioAssay AID504339 (National Center for Advancing Translational Sciences (NCATS), 2011).
Among all 390,000 compounds or so, about 17,000 (4.4%) were called active. Roughly 8% stayed inconclusive and do not appear here. Calls come from the whole dose curve; as a rule, active = well fitted inhibition curve with a large enough effect; inconclusive = small, poorly fitted or top-dose-only effect; inactive = no such curve, though single readings can be large or run the other way. What follows is part of a selection rich in actives, with near analogues and random picks from the rest. Entries that show only a call come without a potency.

Each molecule was assayed against Lysine-specific demethylase 4A (Homo sapiens) (UniProt O75164) (assay: qHTS Assay for Inhibitors of JMJD2A-Tudor Domain). Settings: AlphaScreen JMJD2A-Tudor / H3K4me3 peptide binding; series mostly up to 114 µM.
Sequence of Lysine-specific demethylase 4A (Homo sapiens) (O75164 whole entry, looked up, the tested form may be a part): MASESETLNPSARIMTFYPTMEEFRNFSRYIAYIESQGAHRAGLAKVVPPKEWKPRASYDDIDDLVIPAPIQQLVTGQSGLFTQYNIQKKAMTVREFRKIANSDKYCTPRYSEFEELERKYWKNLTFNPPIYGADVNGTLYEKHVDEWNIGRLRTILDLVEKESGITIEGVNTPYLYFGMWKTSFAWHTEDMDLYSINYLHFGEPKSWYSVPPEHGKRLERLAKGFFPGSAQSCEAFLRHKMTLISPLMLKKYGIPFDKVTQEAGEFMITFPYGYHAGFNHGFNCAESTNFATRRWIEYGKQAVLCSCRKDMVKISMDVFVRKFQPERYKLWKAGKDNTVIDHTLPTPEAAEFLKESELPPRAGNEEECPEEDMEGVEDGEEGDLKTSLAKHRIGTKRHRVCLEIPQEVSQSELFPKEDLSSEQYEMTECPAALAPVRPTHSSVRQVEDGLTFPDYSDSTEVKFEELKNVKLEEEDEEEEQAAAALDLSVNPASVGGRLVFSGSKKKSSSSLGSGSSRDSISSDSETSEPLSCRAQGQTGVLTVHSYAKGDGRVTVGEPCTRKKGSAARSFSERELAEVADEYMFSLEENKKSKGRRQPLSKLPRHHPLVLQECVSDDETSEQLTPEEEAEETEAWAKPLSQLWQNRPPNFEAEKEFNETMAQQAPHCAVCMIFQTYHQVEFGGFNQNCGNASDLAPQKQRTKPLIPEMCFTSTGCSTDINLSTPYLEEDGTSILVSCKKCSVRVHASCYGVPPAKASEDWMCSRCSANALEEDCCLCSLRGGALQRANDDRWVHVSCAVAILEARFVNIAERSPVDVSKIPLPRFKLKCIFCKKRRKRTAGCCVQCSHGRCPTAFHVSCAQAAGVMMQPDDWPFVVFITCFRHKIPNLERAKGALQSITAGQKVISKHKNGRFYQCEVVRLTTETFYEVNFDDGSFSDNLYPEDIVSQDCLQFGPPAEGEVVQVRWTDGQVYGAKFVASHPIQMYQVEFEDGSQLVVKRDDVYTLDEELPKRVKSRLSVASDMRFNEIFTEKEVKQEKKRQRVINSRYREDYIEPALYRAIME
Note: nearly all actives have a fitted effect of over 50% in size.
Potency is the fitted concentration of half-maximal effect.

SMILES	Potency
COc1ccc(-c2cc(C(F)(F)F)nc(SCC(=O)N(C)Cc3ccccc3)n2)cc1OC	inactive
Cc1nn(C(C)C(=O)Nc2ccc(C(C)C)cc2)c(=O)c2c1sc1ccccc12 (stereo not given)	inactive
O=C(Nc1nc2ccc(F)cc2s1)c1nc(SCc2ccccc2F)ncc1Cl	inactive
C/C(=N\NC(=O)Cc1ccc(Cl)cc1)c1ccccn1	56.2 µM (active)
CN(C)Cc1c(C#N)c2ccccc2n1C	inactive
COc1ccc(N2CCN(Cc3nnc(-c4ccccc4)o3)CC2)cc1	inactive
Cc1cccc(-n2c(=O)c3c(c4cc(C)ccc4n3C)n(CC(=O)Nc3ccccc3Cl)c2=O)c1	inactive
COc1ccccc1Nc1ncnc2c1oc1ccccc12	inactive
CCOc1ccccc1NC(=O)Cn1c2ncccc2c(=O)n1-c1ccc(C)c(C)c1	inactive
Fc1ccc(C(Nc2ccc(Cl)c(C(F)(F)F)c2)c2nnc(-c3ccccc3)o2)cc1 (stereo not given)	inactive
CC(C)c1ccc(NC(=O)c2cc(S(=O)(=O)N3CCc4ccccc4C3)ccc2F)cc1	inactive
Cc1cc2c(s1)c1cnn(Cc3c(F)cccc3Cl)c(=O)c1n2C	inactive
CCN1CCN(c2ncnc3c2cnn3-c2ccc(C)c(C)c2)CC1	inactive
CC(=O)Nc1ccc(NC(=O)CS(=O)(=O)c2cn(CC(=O)N3CCCCC3)c3ccccc23)cc1	inactive
CCOC(=O)c1ccc(CN(Cc2ccccc2)S(=O)(=O)c2ccc(Cl)cc2)cc1	inactive
CCOc1ccccc1NC(=S)N1CCN(c2cccc(C)c2C)CC1	inactive
CN1CCN(CCCCOc2cccc3ccccc23)CC1	inactive
O=S(=O)(N/N=C\c1cccn1-c1ccccc1)c1ccc2ccccc2c1	50.1 µM (active)
COc1cc(OC)cc(C(=O)Nc2cc3nn(-c4ccccc4)nc3cc2Cl)c1	inactive
Oc1c(CN2CCCC2)cc(COCc2ccccc2)c2cccnc12	25.1 µM (active)
CCc1nc2c(cnn2-c2ccc(C)cc2)c(=O)n1-c1ccc(C)cc1	inactive
CCOCCCNC(=O)c1c(NC(=O)Cc2coc3ccc(C)cc23)sc2c1CCC2	inactive
COc1ccc2c(c1)c(=O)c(C(=O)c1ccccc1)cn2CC(=O)Nc1ccc2c(c1)OCCO2	inactive
COc1ccc(C)cc1N(CC(=O)N1CCC(C)CC1)S(=O)(=O)c1ccc(C)cc1	inactive

SMILES	Potency
CCN(C(=O)COC(=O)c1sccc1C)c1c(N)n(Cc2ccccc2)c(=O)[nH]c1=O	inactive
CCOc1ccc2nc(N3CCC(C(=O)Nc4cc(C)ccc4C)CC3)sc2c1	inactive
CCn1c(CNS(=O)(=O)c2ccc(Cl)cc2)n[nH]c1=S	10 µM (active)
Cc1ccc(NC(=O)NC(C)c2c(-n3cccc3)sc(C)c2C)c(C)c1 (stereo not given)	inactive
CSCCC(NC(=O)c1cc([N+](=O)[O-])cc([N+](=O)[O-])c1)c1nc2ccccc2[nH]1 (stereo not given)	inactive
Cc1ccc2nc(COc3cccc(NC(=O)c4ccccc4Cl)c3)cc(=O)n2c1	inactive
COc1ccc(-n2cnc3cc(C(=O)NC4CCCC4)ccc32)cc1	inactive
CCN(CC)CCn1c2c(c(SCC(=O)Nc3nc4ccccc4s3)nc1=O)CCCC2	inactive
COCCCNC(=O)c1ccc(CNS(=O)(=O)c2ccc(NC(C)=O)cc2)cc1	50.1 µM (active)
COc1ccc(Cn2c(=S)[nH]c3cc(C(=O)NCCCN4CCOCC4)ccc3c2=O)cc1	inactive
CN(C)c1ccc(C(=O)NCC(=O)OC(C(=O)Nc2cc(C(F)(F)F)ccc2Cl)c2ccccc2)cc1 (stereo not given)	inactive
C=CCN(C(=O)c1cc(C)cc(C)c1)C1(C(=O)Nc2ccccc2)CCN(C(C)C)CC1	inactive
COc1ccc(-n2c(C)cc(C(=O)CSc3nnc(-c4cccs4)o3)c2C)cc1	56.2 µM (active)
Cc1nn(C(=O)c2c(F)cccc2F)c(C)c1S(=O)(=O)N1CCOCC1	inactive
COc1ccc(CCNC(=O)c2ccc3c(c2)sc2nc(-c4ccc(C)cc4)cn23)cc1OC	inactive
COc1ccc(-c2cc(NCc3ccc(F)cc3)n3cnnc3n2)cc1	inactive
Cc1cc(C)c2oc(C(=O)Nc3c(C(=O)Nc4ccccc4)oc4ccccc34)cc(=O)c2c1	inactive
COc1ccc(Cc2nc3ccc(C(=O)NCc4ccc(OC)cc4OC)cc3o2)cc1	inactive
C=CCn1c(-c2ccc3[nH]c(C)c(C)c3c2)n[nH]c1=S	50.1 µM (active)
CCOc1ccc(-n2nc3ccc(NC(=O)c4ccc(OC)c(Cl)c4)cc3n2)cc1	inactive
CCOc1ccc(-n2c(C)nc3c(cnn3-c3ccc(C)cc3)c2=O)cc1	inactive
CC(=O)c1ccc(NS(=O)(=O)c2ccc(-c3cc(C)no3)s2)cc1	inactive
CCCCC(CC)CNC(=O)C1CCN(S(=O)(=O)c2cccc3nsnc23)CC1 (stereo not given)	inactive
CCC(=O)N1c2ccccc2CC1C(=O)N1CCN(c2ccccc2F)CC1 (stereo not given)	inactive

SMILES	Potency
COc1cc(/C=C2\SC(=S)N(Nc3ncc(C(F)(F)F)cc3Cl)C2=O)cc(OC)c1OC	44.7 µM (active)
COc1cccc(CNC(=O)c2ccc3c(c2)N(Cc2ccc(C(F)(F)F)cc2)C(=O)c2ccccc2S3)c1OC	inactive
COc1cc(C(CC(=O)NCCC(C)C)N2Cc3ccccc3C2=O)cc(OC)c1OC (stereo not given)	inactive
COc1cc(OC)c2c(c1)OC(=O)CC2c1cc(OC)c(OC)c(OC)c1 (stereo not given)	inactive
COc1ccc(N2CCN(C(CNS(=O)(=O)c3ccc(C)cc3)c3ccccc3)CC2)cc1 (stereo not given)	20 µM (active)
Cc1ccc(N2C(=O)CC(Sc3ncn[nH]3)C2=O)cc1 (stereo not given)	28.2 µM (active)
Cc1cc(Nc2ccc(C(=O)N3CCCCC3)cc2)c2cccc(C)c2n1	inactive
O=C(C1COc2ccccc2O1)N(Cc1cccnc1)c1nc2c(F)cc(F)cc2s1 (stereo not given)	inactive
CC(=O)N1CCCc2cc(S(=O)(=O)Nc3ccc(Cl)cc3F)ccc21	inactive
Cc1ccc(-c2cn3c(n2)sc2cc(C(=O)NCCCc4ccccc4)ccc23)cc1	inactive
CCOC(=O)c1ccc(NC2Nc3cc(C)nn3S2)cc1 (stereo not given)	inactive
COc1ccc(OC)c(-c2csc(NC(=O)C3=NNC(=O)CC3)n2)c1	inactive
COc1cc(Cl)c(C)cc1Nc1nnc(-n2nc(C)cc2C)c2ccccc12	inactive
CC(C)(c1ccccc1)c1ccc(OCCN2CCCC2)cc1	20 µM (active)
COc1cccc(Cn2c(CNS(=O)(=O)c3ccc(Cl)s3)nc3cccnc32)c1	inactive
COc1cc(C2/C(=C(\O)c3ccc4c(c3)CC(C)O4)C(=O)C(=O)N2c2nnc(C)s2)cc(OC)c1OC (stereo not given)	44.7 µM (active)
Cc1nc2nc(SCC(=O)NC3CCC(C)CC3)nn2c(C)c1Cc1ccccc1Cl (stereo not given)	inactive
COc1cccc(/C=N/Nc2ccc(S(=O)(=O)Nc3ccccc3C(=O)O)cc2[N+](=O)[O-])c1O	44.7 µM (active)
CC(=O)Nc1ccc(NC(=O)C2CCCN(S(=O)(=O)c3ccc4c(c3)CCCC(=O)N4)C2)cc1 (stereo not given)	inactive
CCc1ccc2ncc3c(-c4ccc(C)cc4)nn(CC(=O)NCc4ccccc4)c3c2c1	inactive
Cc1ccc(NC(=S)Nc2ncccc2C)c(C)c1	56.2 µM (active)
CCn1c(-c2ccoc2C)n[nH]c1=S	10 µM (active)
O=C(OCN1C(=O)c2ccccc2C1=O)/C(=C\c1ccco1)NC(=O)c1ccccc1	inactive
CNC(=O)N1c2ccccc2C=Cc2ccccc21	inactive

SMILES	Potency
O=C(NCCCO)C(=O)Nc1c2c(nn1-c1ccccc1)CSC2	inactive
CC(C)CC(=O)N1CCC(O)(CS(=O)(=O)Cc2ccccc2)CC1	inactive
O=C(Nc1cccc(-c2nnc(-c3ccccc3)o2)c1)C1CCCO1 (stereo not given)	inactive
Cc1cc(S(=O)(=O)NCc2ccccn2)c(Cl)cc1Cl	inactive
FC(F)(F)c1ccc(-n2cn[nH]c2=S)cc1	8.91 µM (active)
O=C(N/N=C/c1ccccn1)c1cccc(NC(=O)c2ccc(Cl)cc2)c1	inactive
Cc1[nH]n(-c2ccc([N+](=O)[O-])cc2)c(=O)c1C=NCCN1CCN(C(=O)c2ccccc2F)CC1	inactive
CCc1ccccc1NC(=O)CSc1nc(C)c(C(=O)Nc2ccccc2)c(-c2ccc(Cl)cc2)c1C#N	inactive
COc1ccc(N2C(=O)CC(Sc3n[nH]c(-c4ccc(C)cc4)n3)C2=O)cc1 (stereo not given)	2 µM (active)
COc1ccc(N2CCN(c3cc(C)nc4nncn34)CC2)cc1	inactive
CCOc1ccc(CNC(=O)c2cc(-c3ccc(Cl)s3)nc3ccccc23)cc1	inactive
COC(=O)c1cnn(-c2ccc(C(=O)Nc3ccc(OC(F)(F)F)cc3)cc2)c1N	inactive
Cc1ccc(C)c(Cn2c(C(=O)O)c(CNCc3cccs3)c3ccccc32)c1	inactive
CCOc1ccc(/C=C2\SC(=S)N(NC(=O)c3ccncc3)C2=O)cc1OC	inactive
COc1ccccc1CNC(=O)C(=O)NCC(c1ccco1)S(=O)(=O)c1ccc(F)cc1 (stereo not given)	inactive
COc1ccc(CCNC(=O)c2c3c(nc4ccccc24)C(=O)N(C2CCCCC2)C3)cc1OC	inactive
O=C(CCSCc1cccc(F)c1)NCc1ccccc1	inactive
O=C(Nc1ccc(Br)cc1)c1ccc(Br)c(S(=O)(=O)NCc2ccccc2)c1	inactive
Oc1ccc2ccccc2c1N=Nc1nccs1	5.62 µM (active)
COC(=O)c1ccc(Cn2c(SCC(=O)N(C)c3ccccc3)nc3ccccc32)cc1	inactive
O=C(NCCc1ccc(Cl)cc1)c1ccc2c(c1)N(Cc1ccc(F)cc1)C(=O)CS2	inactive
CCOC(=O)C[C@H]1c2ccc(C(F)(F)F)cc2S(=O)(=O)N1c1ccccc1	inactive
COc1ccc(C(=O)COC(=O)CCCC(=O)Nc2cc(C(F)(F)F)ccc2Cl)cc1	inactive
